Source: PubChem BioAssay AID1159580 (chemical genetic matrix, 2015)
Where “and” joins values, the source holds several entries; their conditions need not be identical. Identical values can stand only once. The campaign covered roughly 5,500 compounds. About 2,000 (36%) were called active. Another 18% or so got no clear call; they are omitted. No stated cut-off is given here; in the data, active means normalized growth mostly below about 0.91 (no sharp cut-off); inconclusive means no clear call, values can overlap the other calls; inactive means mostly above about 0.92. The list shows a part of the results.

Test: chemical genetic growth profiling, strain panel (AID 1159580);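 further: tested at 20 µM; growth read once vehicle control cultures reached saturation at 30 °C; 1 = growth at the plate median or of vehicle wells; lower values mean less growth of the strain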
Conditions: S. cerevisiae deletion strains, growth OD

Measured: normalized growth

COc1cc(NS(=O)(=O)c2ccc(N)cc2)nc(OC)n1
inactive: locus YAL021C, strain ccr4, active compounds read low 0.976 | locus YAL026C, strain drs2, active compounds read low 0.982 | locus YAL030W, strain snc1, active compounds read low 0.976 | locus YBL061C, strain skt5, active compounds read low 0.97 | locus YBR009C, strain hhf1, active compounds read low 0.977 | locus YBR021W, strain FUR4, active compounds read low 0.983 | locus YBR023C, strain chs3, active compounds read low 0.977 | locus YBR171W, strain sec66, active compounds read low 0.968 | locus YBR229C, strain ROT2, active compounds read low 0.987 | locus YBR231C, strain swc5, active compounds read low 0.971 | locus YBR279W, strain paf1, active compounds read low 0.961 | locus YCL011C, strain gbp2, active compounds read low 0.986 | locus YCL016C, strain dcc1, active compounds read low 0.978 | locus YCL029C, strain bik1, active compounds read low 0.978 | locus YCL061C, strain MRC1, active compounds read low 0.97 | locus YCL069W, strain vba3, active compounds read low 0.985 | locus YCR088W, strain abp1, active compounds read low 0.962 | locus YDL005C, strain med2, active compounds read low 0.979 | locus YDL035C, strain GPR1, active compounds read low 0.976 | locus YDL040C, strain nat1, active compounds read low 0.963 | locus YDL074C, strain BRE1, active compounds read low 0.995 | locus YDL101C, strain DUN1, active compounds read low 0.985 | locus YDL134C, strain PPH21, active compounds read low 0.968 | locus YDL185W, strain tfp1, active compounds read low 0.982 | locus YDL192W, strain arf1, active compounds read low 0.984 | locus YDR001C, strain nth1, active compounds read low 0.978 | locus YDR069C, strain doa4, active compounds read low 0.957 | locus YDR101C, strain arx1, active compounds read low 0.999 | locus YDR137W, strain rgp1, active compounds read low 0.984 | locus YDR150W, strain NUM1, active compounds read low 0.999 | locus YDR159W, strain sac3, active compounds read low 0.933 | locus YDR162C, strain NBP2, active compounds read low 0.98 | locus YDR195W, strain ref2 0.942 | locus YDR297W, strain sur2, active compounds read low 0.983 | locus YDR318W, strain mcm21, active compounds read low 0.989 | locus YDR334W, strain swr1, active compounds read low 0.974 | locus YDR335W, strain msn5, active compounds read low 0.981 | locus YDR388W, active compounds read low 0.977 | locus YDR392W, strain spt3, active compounds read low 0.984 | locus YDR502C, strain sam2, active compounds read low 0.98 | locus YEL003W, strain gim4, active compounds read low 0.991 | locus YEL037C, strain rad23, active compounds read low 0.965 | locus YEL061C, strain CIN8 (second series), active compounds read low 0.986 | locus YEL061C, strain CIN8, active compounds read low 1 | locus YER015W, strain faa2, active compounds read low 0.99 | locus YER016W, strain bim1, active compounds read low 0.988 | locus YER110C, active compounds read low 0.972 | locus YER111C, strain swi4, active compounds read low 0.973 | locus YER155C, strain BEM2 (second series), active compounds read low 0.95 | locus YER155C, strain BEM2, active compounds read low 0.996 | locus YER167W, strain BCK2, active compounds read low 0.977 | locus YFR010W, strain ubp6, active compounds read low 0.976 | locus YGL078C, strain dbp3, active compounds read low 0.985 | locus YGL086W, strain mad1, active compounds read low 0.997 | locus YGL167C, strain pmr1, active compounds read low 0.976 | locus YGL173C, strain kem1, active compounds read low 0.951 | locus YGL227W, strain vid30, active compounds read low 0.97 | locus YGL240W, strain doc1, active compounds read low 0.97 | locus YGL248W, strain PDE1, active compounds read low 1.01 | locus YGL253W, strain hxk2, active compounds read low 0.977 | locus YGR078C, strain PAC10, active compounds read low 1.01 | locus YGR135W, strain pre9, active compounds read low 0.979 | locus YGR229C, strain SMI1, active compounds read low 0.982 | locus YGR252W, strain gcn5, active compounds read low 1.03 | locus YHR013C, strain ard1, active compounds read low 0.988 | locus YHR027C, strain rpn1, active compounds read low 0.981 | locus YHR030C, strain SLT2, active compounds read low 0.986 and 0.975 | locus YHR079C, strain IRE1 (second series), active compounds read low 0.991 | locus YHR079C, strain IRE1, active compounds read low 0.978 | locus YHR094C, strain hxt1, active compounds read low 0.98 | locus YHR129C, strain ARP1, active compounds read low 0.985 | locus YHR142W, strain chs7, active compounds read low 0.969 | locus YHR200W, strain rpn10, active compounds read low 0.993 | locus YIL066C, strain RNR3, active compounds read low 0.982 | locus YIL073C, strain SPO22, active compounds read low 0.87 | locus YIL125W, strain kgd1, active compounds read low 0.994 | locus YIR030C, strain dcg1, active compounds read low 0.997 | locus YJL092W, strain hpr5, active compounds read low 0.982 | locus YJL095W, strain BCK1 (second series), active compounds read low 0.963 | locus YJL095W, strain BCK1, active compounds read low 1.03 and 0.977 | locus YJL115W, strain asf1, active compounds read low 0.966 | locus YJL129C, strain trk1, active compounds read low 0.969 | locus YJL134W, strain LCB3, active compounds read low 0.986 | locus YJL154C, strain vps35, active compounds read low 0.965 | locus YJL164C, strain tpk1, active compounds read low 1 | locus YJL166W, strain qcr8, active compounds read low 0.978 | locus YJL168C, strain set2, active compounds read low 0.989 | locus YJL187C, strain SWE1 (second series), active compounds read low 0.994 | locus YJL187C, strain SWE1, active compounds read low 0.976 | locus YJR043C, strain POL32, active compounds read low 0.982
